Among all 5,600 compounds or so, about 780 (14%) were called active. Not shown: some 3% with an inconclusive outcome. These entries were drawn from the full list. A number with no mark means an inactive call.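 How the source made its calls: active means mean signal decrease across replicates above about 35% based on untreated-well scatter, with enough replicates individually passing (limit read from the data); inconclusive means no rule stated though some were filed; inactive means the rest.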

Cytotoxicity (signal decrease) data for 38 molecules are collected here from PubChem BioAssay AID651742 (Broad Institute, 2012).

The nature of the assay: cytotoxicity in mouse NIH/3T3 fibroblasts, confirmation, cytotoxicity control for T. cruzi proliferation inhibitor project, cell-based, cherry-pick, single point (AID 651742).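 Further: 0% = median of neutral control wells and 100% = median of positive control wells.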 The note with it: NIH/3T3 viability, CellTiter-Glo ATP luminescence, 90 h; at 8.35 µM; stronger effect = higher value. In general terms: Cellular ATP, detected with luciferase, serves as a proxy for viable cell number.
For `OC[C@@H]1[C@H](c2ccc(C#CC3(O)CCCC3)cc2)[C@H]2CN(Cc3cncnc3)CCCCN12`, the cytotoxicity (signal decrease) is 13.7%.

Regarding `O=C(Nc1ccc(-c2ccccc2)cc1)[C@H]1[C@H](CO)[C@H]2Cn3c(cccc3=O)[C@H]2N1CC1CC1`, the cytotoxicity (signal decrease) is 8.32%.

For `CC(C)NC(=O)Nc1ccc2c(c1)C(=O)N([C@H](C)CO)C[C@H](C)[C@H](CN(C)C(=O)Nc1ccc(C(F)(F)F)cc1)OCCCC[C@@H](C)O2`, the cytotoxicity (signal decrease) is -9.66%.

With `N#Cc1cccc(-c2ccc([C@H]3[C@H](CO)N4CCCCN(C(=O)Nc5cccc(F)c5)C[C@@H]34)cc2)c1`, the cytotoxicity (signal decrease) is 32.4%.

Regarding `N#C[C@@H]1[C@@H](c2ccc(C#Cc3cccc(F)c3)cc2)[C@@H](CO)N1C(=O)C1CCC1`, the cytotoxicity (signal decrease) is 29.1%.

Regarding `C[C@@H]1CN([C@H](C)CO)C(=O)c2cc(NS(=O)(=O)c3cccs3)ccc2O[C@@H](C)CCCCO[C@@H]1CN(C)S(=O)(=O)c1ccc(Cl)cc1`, the cytotoxicity (signal decrease) is -7.98%.

On to `O=S(=O)(Cc1ccccc1)N1CCCCN2[C@@H](CO)[C@@H](c3ccc(-c4ccc(F)cc4)cc3)[C@@H]2C1`, for which the cytotoxicity (signal decrease) was 68.5% (active).

Take `O=C(Nc1ccccc1)N1CCCCN2[C@H](CO)[C@@H](c3ccc(C#Cc4ccccn4)cc3)[C@H]2C1`: the cytotoxicity (signal decrease) was 1.29%.

Take `C[C@@H]1CN([C@H](C)CO)C(=O)c2cc(-c3cncnc3)cnc2O[C@H]1CN(C)C(=O)Nc1ccc2c(c1)OCO2`: the cytotoxicity (signal decrease) is -12.9%.

`OC[C@H]1[C@H](c2ccc(-c3cccc(F)c3)cc2)[C@@H]2CN(Cc3cncnc3)CCCCN12`: the cytotoxicity (signal decrease) is 13.1%.

Turning to `O=C(CN1CCOCC1)N1CCCCN2[C@@H](CO)[C@H](c3ccc(/C=C/c4ccccc4)cc3)[C@@H]2C1`, the cytotoxicity (signal decrease) was 32.3%.

Regarding `Cc1ccc(S(=O)(=O)N2C[C@@H](O)COC[C@@H]3O[C@H](CC(=O)NCc4ccc(Cl)c(Cl)c4)CC[C@H]32)cc1`, the cytotoxicity (signal decrease) is 3.54%.

Regarding `COc1ccc(CN(C)C[C@H]2Oc3ccc(NS(=O)(=O)c4ccc(Cl)cc4)cc3CC(=O)N([C@@H](C)CO)C[C@H]2C)cc1`, the cytotoxicity (signal decrease) is 12.2%.

On to `CC(C)(C)[S@@](=O)N1Cc2cc(C(=O)NCc3ccc4c(c3)OCO4)nc(-c3cccc(-c4ccccc4)c3)c2[C@H]1CCO`, for which the cytotoxicity (signal decrease) was 24%.

`C[C@H]1CN([C@@H](C)CO)S(=O)(=O)c2ccc(C3=CCCCC3)cc2O[C@@H]1CN(C)Cc1ccccc1`: the cytotoxicity (signal decrease) is 119% (active).

As to `CC(C)C#Cc1ccc2c(c1)O[C@H](CN(C)Cc1ccccc1)[C@H](C)CN([C@@H](C)CO)S2(=O)=O`, the cytotoxicity (signal decrease) was 41.7% (active).

For the molecule `COc1ccc(-c2ccc3c(c2)[C@@H]2[C@@H](CCN2C(=O)Cc2ccccn2)[C@H](CO)N3C)cc1`, the cytotoxicity (signal decrease) was 3.57%.

In the case of `C[C@@H]1CN([C@@H](C)CO)S(=O)(=O)c2ccc(-c3ccncc3)cc2O[C@@H]1CN(C)C(=O)Nc1ccc(F)cc1`, the cytotoxicity (signal decrease) is -4.35%.

Turning to `O=S(=O)(Cc1ccccc1)N1CCCCN2[C@@H](CO)[C@H](c3ccc(-c4cccnc4)cc3)[C@@H]2C1`, the cytotoxicity (signal decrease) is 5.7%.

Take `CNC[C@@H]1Oc2cc(C#CCC3CCCC3)ccc2S(=O)(=O)N([C@H](C)CO)C[C@H]1C`: the cytotoxicity (signal decrease) was -4.17%.

Take `Cc1ccc(-c2ccc3c(c2)O[C@H](CN(C)C)[C@@H](C)CN([C@H](C)CO)S3(=O)=O)cc1`: the cytotoxicity (signal decrease) is -0.56%.

Turning to `C[C@@H]1CN([C@H](C)CO)S(=O)(=O)c2ccc(-c3cccc(F)c3)cc2O[C@H]1CN(C)S(=O)(=O)c1ccc(F)cc1`, the cytotoxicity (signal decrease) is 54.4% (active).

Consider `Cc1noc(C)c1S(=O)(=O)Nc1ccc2c(c1)C(=O)N([C@@H](C)CO)C[C@H](C)[C@@H](CN(C)C(=O)Nc1cccc3ccccc13)OCCCC[C@H](C)O2`, for which the cytotoxicity (signal decrease) was 7.99%.

Regarding `Cc1ccc(S(=O)(=O)N(C)C[C@@H]2Oc3ncc(-c4cc5ccccc5o4)cc3C(=O)N([C@H](C)CO)C[C@@H]2C)cc1`, the cytotoxicity (signal decrease) was 38.6% (active).

For the molecule `C[C@@H]1CN([C@@H](C)CO)S(=O)(=O)c2ccc(C#Cc3ccc(F)cc3)cc2O[C@H]1CN(C)C(=O)NC1CCCC1`, the cytotoxicity (signal decrease) was 8.27%.

On to `C[C@@H]1CCCCO[C@H](CN(C)C(=O)Nc2cccc3ccccc23)[C@H](C)CN([C@H](C)CO)C(=O)c2cc(NS(=O)(=O)c3cccs3)ccc2O1`, for which the cytotoxicity (signal decrease) was 2.6%.

Regarding `CS(=O)(=O)N1[C@@H](C#N)[C@H](c2ccc(C#CC3CCCCC3)cc2)[C@@H]1CO`, the cytotoxicity (signal decrease) is 4.86%.

Take `C[C@@H]1CN([C@H](C)CO)C(=O)Cc2cc(NC(=O)Cc3ccccc3)ccc2O[C@H]1CN(C)Cc1ccc(Oc2ccccc2)cc1`: the cytotoxicity (signal decrease) is 1.79%.

As to `C[C@@H]1CCCCO[C@H](CN(C)Cc2ccc(Cl)c(Cl)c2)[C@H](C)CN([C@@H](C)CO)C(=O)c2cc(NC(=O)C3CCCCC3)ccc2O1`, the cytotoxicity (signal decrease) is 12.1%.

Regarding `COCCNC[C@@H]1[C@H](c2ccccc2)[C@H](CO)N1c1nc(C)c(C)s1`, the cytotoxicity (signal decrease) is -17.4%.

For the molecule `C[C@@H]1CN([C@@H](C)CO)C(=O)c2cc(NC(=O)Nc3ccc4c(c3)OCO4)ccc2O[C@@H]1CN(C)Cc1ccc(Oc2ccccc2)cc1`, the cytotoxicity (signal decrease) was 22.6%.

Take `O=C(C1CCC1)N1CCCCN2[C@H](CO)[C@H](c3ccc(-c4cccc(F)c4)cc3)[C@@H]2C1`: the cytotoxicity (signal decrease) is 30.8%.

In the case of `C[C@@H]1CN([C@H](C)CO)C(=O)c2cc(/C=C/c3ccccc3)cnc2O[C@@H]1CN(C)Cc1ccncc1`, the cytotoxicity (signal decrease) was 0.61%.

Take `C[C@@H]1CN([C@H](C)CO)C(=O)Cc2cc(NC(=O)c3ccncc3)ccc2O[C@H]1CN(C)Cc1ccc(-c2ccccc2)cc1`: the cytotoxicity (signal decrease) is 32.8%.

For `O=C(C[C@H]1CC[C@@H]2[C@H](COC[C@H](O)CN2Cc2ccc(Oc3ccccc3)cc2)O1)N1CCN(c2ccccc2)CC1`, the cytotoxicity (signal decrease) is -0.257%.

Take `O=S(=O)(c1ccc(F)cc1)N1CCCCN2[C@H](C1)[C@H](c1ccc(C3=CCCCC3)cc1)[C@@H]2CO`: the cytotoxicity (signal decrease) was 12.6%.

As to `CCCC#Cc1ccc2c(c1)O[C@@H](CN(C)C(=O)c1ccccc1F)[C@H](C)CN([C@H](C)CO)S2(=O)=O`, the cytotoxicity (signal decrease) is 19.4%.

On to `C[C@H](CO)N1C[C@H](C)[C@@H](CN(C)C(=O)Nc2cc(F)ccc2F)Oc2cc(C#CC3CC3)ccc2S1(=O)=O`, for which the cytotoxicity (signal decrease) was -4.87%.
